For assay [1], the target named is Lysosomal acid glucosylceramidase (Homo sapiens) (UniProt P04062). The experiment in a line: Glucocerebrosidase-p2 (AID 348; in the data active = potency below about 10 µM; note: potency is the fitted concentration of half-maximal effect). To be noted: purified GBA, blue fluorogenic substrate, 40 min. A digest of the protocol: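 Compounds titrated from 0.6 nM upwards against 0.2 nM enzyme in pH 5.9 citric acid/KH2PO4, taurocholate, tween-20; blue fluorogenic substrate 80 uM, 40 min room temperature, stopped and read Ex 365/Em 440 for AC50.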
Chain of Lysosomal acid glucosylceramidase (Homo sapiens) (P04062 whole entry, looked up): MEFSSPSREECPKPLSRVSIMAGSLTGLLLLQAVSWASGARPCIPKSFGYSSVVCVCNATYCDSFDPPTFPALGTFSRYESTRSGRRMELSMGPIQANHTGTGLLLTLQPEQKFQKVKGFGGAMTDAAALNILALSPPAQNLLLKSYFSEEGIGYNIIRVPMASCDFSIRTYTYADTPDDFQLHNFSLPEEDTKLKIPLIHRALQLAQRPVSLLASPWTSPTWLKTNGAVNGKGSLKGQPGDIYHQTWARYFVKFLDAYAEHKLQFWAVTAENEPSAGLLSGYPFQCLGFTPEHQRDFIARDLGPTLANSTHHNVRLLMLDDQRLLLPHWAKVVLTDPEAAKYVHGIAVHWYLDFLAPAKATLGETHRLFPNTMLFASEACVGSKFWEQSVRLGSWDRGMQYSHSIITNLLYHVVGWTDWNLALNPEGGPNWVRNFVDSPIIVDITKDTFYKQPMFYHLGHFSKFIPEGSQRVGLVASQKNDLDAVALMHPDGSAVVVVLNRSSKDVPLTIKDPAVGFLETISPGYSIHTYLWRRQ

Assay [2] can be described thus: AP1 Signaling Pathway (AID 357; active = well fitted curve in either direction with a large enough effect, not every such curve was filed as active;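 note: ME-180 reporter cells stimulated with EGF at its EC50 level; % is set by controls: 0 for no effect and ±100 for the full control effect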). The settings on record: ME-180 AP-1-bla reporter, EGF-induced, beta-lactamase ratio, 5 h; at 7.69 µM (top of the series) unless noted. A digest of the protocol:
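Titration-series screen for positive or negative modulators of EC50 EGF-induced signaling in ME-180 cells carrying an AP-1-driven beta-lactamase reporter. After 5 hours at 37 degrees Celsius, CCF4 460nm/530nm emission ratio gave %Activity; AC50 values derived.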

A short description of assay [3]: NFAT Signaling Pathway (AID 444; active = well fitted curve in either direction with a large enough effect, not every such curve was filed as active;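 note: carbachol stimulus at about its EC50 of 1 µM final; % is set by controls: 0 for no effect and ±100 for the full control effect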). The settings on record: Jurkat NFAT-bla M1, carbachol, beta-lactamase ratio, 5 h; at 7.69 µM (top of the series) unless noted. A digest of the protocol:
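Jurkat cells with NFAT-driven β-lactamase reporter and co-expressed M1 receptor, stimulated with carbachol (final 1 uM, ~EC50), compound titration, 5 h at 37 °C. CCF4 loaded 1 h at RT; 460/530 nm ratio gave %activity and AC50.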

A short description of assay [4]: Stat Signaling Pathway (AID 446; active = well fitted curve in either direction with a large enough effect, not every such curve was filed as active;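 note: ME-180 cervical cancer cells given 40 pM IL-6 alongside compound; SIE-controlled beta-lactamase reporter measured as 460/530 nm FRET emission ratio; % is set by controls: 0 for no effect and ±100 for the full control effect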). The settings on record: ME-180 SIE beta-lactamase reporter, IL-6 stimulated, 5 h; at 7.69 µM (top of the series) unless noted. The procedure, abridged:
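IL-6/STAT signaling read in ME-180 cells via an SIE beta-lactamase reporter. Stimulus was 40 pM IL-6 (its AC50) for 5 hrs, so both activation and inhibition register.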

Assay [5] has as its target Glucocorticoid receptor (Homo sapiens) (UniProt P04150). Description: GR-GFP Redistribution (AID 450;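 active = compounds whose dose series gives a full or clear partial fitted curve of increased nuclear translocation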; note: potency is the fitted concentration of half-maximal effect). The settings on record: U2OS GR-GFP nuclear translocation, laser cytometry, 2 h.
Assay [6] shares this target. Description: GR-EFC Redistribution (AID 451; calls by dose curve; note: potency is the fitted concentration of half-maximal effect). To be noted: CHO-K1 GR-EFC translocation, beta-gal luminescence, 2 h. The procedure, abridged:
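CHO-K1 cells expressing nuclear EA and GR-ED fragments of b-gal; compounds titrated up to 46 uM final, 2 h at 37 C. GR nuclear translocation read as complemented b-gal luminescence after 1 h RT detection.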

Assay [7] concerns the target Mitogen-activated protein kinase 10 (Mus musculus) (UniProt Q61831). The experiment in a line: JNK3 AlphaScreen Assay (AID 530; active = well fitted curve in either direction with a large enough effect, not every such curve was filed as active;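 note: kinase came from lysate of stimulated human HepG2 cells; signal reports phosphorylation of biotinylated GST-cJun 1-79 at Ser73 with 10 µM ATP; % is set by controls: 0 for no effect and ±100 for the full control effect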). To be noted: JNK3 lysate, c-Jun phosphorylation; series mostly up to 57.1 µM. The procedure, abridged:
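Pre-activated (IL-1β/TNFα) JNK3 in HepG2 lysates phosphorylates biotin-GST-cJun(1-79), 10 uM ATP; anti-phospho-cJun(Ser73) AlphaScreen read at room temperature, pH 7.6 Tris buffer. Compounds pre-incubated 15 min as titrations.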

Assay [8] deals with 3',5'-cyclic-AMP phosphodiesterase 4B (Homo sapiens) (UniProt Q07343). Description: qHTS Assay for Inhibitors of PDE-IV (AID 607; active = well fitted activation curve with a large enough effect in the main read-out, with a control signal flat, not every such curve was filed as active; note: % of control where 0% means no effect). To be noted: HEK293 ACTOne CNG channel cells, membrane potential fluorescence; series mostly up to 22.9 µM. The procedure, abridged: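 Live HEK293 cells with a modified cyclic nucleotide-gated (CNG) channel report intracellular cAMP via membrane-potential dye fluorescence (ex 535/em 590 nm). Endogenous PDE-IV was targeted. Compounds were tested at up to 22.9 uM final; RO 20-1724 100 uM served as control.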
Chain of 3',5'-cyclic-AMP phosphodiesterase 4B (Homo sapiens) (Q07343 whole entry, looked up): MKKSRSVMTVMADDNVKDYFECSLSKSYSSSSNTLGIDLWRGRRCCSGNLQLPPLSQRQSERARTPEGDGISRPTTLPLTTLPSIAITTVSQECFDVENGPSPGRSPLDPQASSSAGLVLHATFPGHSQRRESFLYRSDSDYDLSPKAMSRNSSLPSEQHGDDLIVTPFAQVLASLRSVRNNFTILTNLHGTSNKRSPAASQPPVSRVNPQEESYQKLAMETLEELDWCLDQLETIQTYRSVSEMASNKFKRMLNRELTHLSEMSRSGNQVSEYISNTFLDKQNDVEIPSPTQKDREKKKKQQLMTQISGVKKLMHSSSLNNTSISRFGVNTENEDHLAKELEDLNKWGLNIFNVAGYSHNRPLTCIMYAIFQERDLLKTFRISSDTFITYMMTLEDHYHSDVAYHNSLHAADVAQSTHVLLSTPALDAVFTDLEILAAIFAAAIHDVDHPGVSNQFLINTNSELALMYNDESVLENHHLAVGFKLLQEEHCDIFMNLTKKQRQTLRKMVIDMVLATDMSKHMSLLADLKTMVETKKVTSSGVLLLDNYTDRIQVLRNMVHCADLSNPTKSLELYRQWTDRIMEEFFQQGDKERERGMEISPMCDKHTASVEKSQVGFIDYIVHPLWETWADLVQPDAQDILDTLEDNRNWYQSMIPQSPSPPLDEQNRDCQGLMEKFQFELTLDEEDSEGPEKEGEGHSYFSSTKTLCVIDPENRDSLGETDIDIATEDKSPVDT

Assay [9] addresses Cytochrome P450 3A4 (Homo sapiens) (UniProt P08684). The experiment in a line: qHTS Assay for Activators of Cytochrome P450 3A4 (AID 885). Note: nearly all actives have a fitted effect of over 65% in size. To be noted: recombinant CYP3A4, Luciferin-PPXE luminescence, 60 min; series mostly up to 57.1 µM. The procedure, abridged:
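Quantitative HTS format: compounds preincubated with 20nM human CYP3A4 and Luciferin-PPXE substrate at KM, reaction started by NADPH regeneration, stopped after 60 min, luciferase luminescence read 20 min later.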
A general note: qHTS replaces the single test concentration by a dilution series.

The target of assay [10] is Dual specificity protein kinase CLK4 (Homo sapiens) (UniProt Q9HAZ1). Description: qHTS Assay for Inhibitors of CDC-like Kinase 4 (Kinase-Glo Assay) (AID 1770). Note: % is set by controls: 0 for no effect and ±100 for the full control effect; nearly all actives have a fitted effect of over 65% in size. To be noted: recombinant Clk4, Kinase-Glo ATP depletion luminescence; series mostly up to 66.7 µM. The procedure, abridged: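 Clk4 25 nM, RS peptide 100 uM, ATP 1 uM, pH 7.5 Tris, 10 mM MgCl2, 2.5 mM DTT; 4.5 h RT; ATP depletion read by Kinase-Glo luminescence.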
Chain of Dual specificity protein kinase CLK4 (Homo sapiens) (Q9HAZ1 whole entry, looked up): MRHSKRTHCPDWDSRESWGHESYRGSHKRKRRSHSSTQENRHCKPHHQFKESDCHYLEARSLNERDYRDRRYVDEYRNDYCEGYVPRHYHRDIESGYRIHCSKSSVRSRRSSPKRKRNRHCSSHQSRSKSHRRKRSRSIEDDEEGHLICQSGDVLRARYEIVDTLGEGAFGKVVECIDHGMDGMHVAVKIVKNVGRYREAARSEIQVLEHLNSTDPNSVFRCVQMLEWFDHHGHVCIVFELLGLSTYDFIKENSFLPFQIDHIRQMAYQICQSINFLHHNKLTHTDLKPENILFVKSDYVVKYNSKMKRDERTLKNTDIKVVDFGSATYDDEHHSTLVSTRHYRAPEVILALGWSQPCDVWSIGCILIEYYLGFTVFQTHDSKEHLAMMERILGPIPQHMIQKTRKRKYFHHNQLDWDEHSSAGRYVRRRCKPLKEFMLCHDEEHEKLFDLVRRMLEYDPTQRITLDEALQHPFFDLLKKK

Assay [11] has the same target. The experiment in a line: qHTS Assay for Inhibitors of CDC-like Kinase 4 (ADP-Glo Assay) (AID 1771). Note: % is set by controls: 0 for no effect and ±100 for the full control effect; nearly all actives have a fitted effect of over 70% in size. To be noted: recombinant CLK4, ADP-Glo luminescence; series mostly up to 80 µM. A digest of the protocol: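 25 nM Clk4 with 100 uM RS repeat peptide and 1 uM ATP (final) in buffer with 2 mM MgCl2, 0.5 mM EGTA, 2.5 mM DTT, 0.01% Triton X-100; 1 h at room temperature; ADP-Glo luminescence for ADP formed.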

Assay [12] shares this target. Description: qHTS Assay for Inhibitors of CDC-like Kinase 4 (ADP-FP Assay) (AID 1795). Note: % is set by controls: 0 for no effect and ±100 for the full control effect; nearly all actives have a fitted effect of over 60% in size. To be noted: Transcreener ADP fluorescence polarization; series mostly up to 50 µM. A digest of the protocol:
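Kinase activity was followed as ADP output, converted from fluorescence polarization with a calibration curve. Reactions ran one hour at low ATP (1 uM) with RS peptide substrate.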

For assay [13], the target named is Ubiquitin carboxyl-terminal hydrolase 1 (Homo sapiens) (UniProt O94782). The experiment in a line: Inhibitors of USP1/UAF1: Pilot qHTS (AID 504865).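 Note: rhodamine fluorescence freed from ubiquitin-rhodamine substrate followed over time; top concentration of the series differs between compounds; % is set by controls: 0 for no effect and ±100 for the full control effect; nearly all actives have a fitted effect of over 35% in size.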 To be noted: purified USP1/UAF1, Ub-rhodamine cleavage fluorescence; series mostly up to 54.9 µM. A digest of the protocol:
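Enzyme-free wells gave the negative control, while test wells held 1nM USP1/UAF1 preincubated with compound for 15 min at room temperature. Ub-Rho at 150nM final started the reaction, and fluorescence at 480/540 nm was recorded kinetically.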

Assay [14] is described as follows: Primary qHTS for small molecule stabilizers of the endoplasmic reticulum resident proteome: Secreted ER Calcium Modulated Protein (SERCaMP) assay (AID 1508630). Note: % is set by controls: 0 for no effect and ±100 for the full control effect. The settings on record: SH-SY5Y GLuc-SERCaMP (Gaussia luciferase released on ER calcium loss) secretion, thapsigargin, luminescence; series mostly up to 38.4 µM. The procedure, abridged: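 GLuc-SERCaMP-expressing SH-SY5Y cells, pretreated 16 h with compound, are challenged with thapsigargin to empty ER calcium stores; after 4 h, coelenterazine is added directly to the medium and luminescence is imaged.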

In assay [15] the target is Cytochrome P450 2D6 (Homo sapiens) (UniProt P10635). The experiment in a line: qHTS Assay for Inhibitors and Substrates of Cytochrome P450 2D6 (AID 891). Note: potency is the fitted concentration of half-maximal effect; nearly all actives have a fitted effect of over 60% in size. To be noted: recombinant CYP2D6, luciferin-ME EGE luminescence; series mostly up to 57.1 µM. A digest of the protocol:
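Human CYP2D6 (5 nM) with 30 uM Luciferin-ME EGE (at Km) in 100 mM KPO4, compound preincubated 10 min, then NADPH regeneration system for 60 min at room temperature. Luciferin read by luminescence; normalized to 1.43 uM quinidine.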

Assay [16] can be described thus: qHTS Assay for Identification of Small Molecule Agonists for Hypoxia Response Element Signaling Pathway (AID 914; active = well fitted activation curve with a large enough effect in the signal ratio, with a control signal flat, not every such curve was filed as active; the % refers to the signal ratio; note: % of control where 0% means no effect). To be noted: ME-180 (cervical carcinoma) HRE-bla reporter, beta-lactamase ratio, CoCl2, 17 h; activation: stronger effect = higher value. A digest of the protocol: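 In Opti-MEM containing 0.5% dialyzed FBS and 10 mM HEPES, ME-180 HRE-bla cells received a compound titration and EC50 CoCl2. They were incubated 17 hours, then CCF4-loaded 2.5 hours at room temperature before ratio reading.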

Unmarked numbers belong to inactive results. Records with an inconclusive call do not appear. Calls of active or inactive are those of the source. Unless noted, calls come from the whole dose curve; as a rule, active = well fitted curve in the direction sought with a large enough effect; inconclusive = small, poorly fitted or top-dose-only effect, or another doubt; inactive = no such curve, though single readings can be large; an effect the other way counts as inactive or inconclusive. Where only a bound is given, the exact number is not on record here.

Chain of Cytochrome P450 3A4 (Homo sapiens) (P08684 whole entry, looked up): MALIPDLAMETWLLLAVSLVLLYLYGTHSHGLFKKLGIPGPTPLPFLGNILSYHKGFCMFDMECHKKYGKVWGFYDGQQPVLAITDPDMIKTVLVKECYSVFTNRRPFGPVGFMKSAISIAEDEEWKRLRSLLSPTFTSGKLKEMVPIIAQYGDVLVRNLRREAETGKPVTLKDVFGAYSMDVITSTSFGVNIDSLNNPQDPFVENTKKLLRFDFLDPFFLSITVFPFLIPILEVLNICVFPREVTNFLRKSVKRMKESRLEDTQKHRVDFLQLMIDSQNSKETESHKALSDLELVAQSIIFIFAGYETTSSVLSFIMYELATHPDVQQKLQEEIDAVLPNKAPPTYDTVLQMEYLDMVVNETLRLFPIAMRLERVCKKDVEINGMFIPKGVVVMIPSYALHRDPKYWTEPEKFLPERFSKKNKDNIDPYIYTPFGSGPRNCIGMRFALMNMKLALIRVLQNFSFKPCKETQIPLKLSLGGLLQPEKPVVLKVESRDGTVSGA
Chain of Glucocorticoid receptor (Homo sapiens) (P04150 whole entry, looked up): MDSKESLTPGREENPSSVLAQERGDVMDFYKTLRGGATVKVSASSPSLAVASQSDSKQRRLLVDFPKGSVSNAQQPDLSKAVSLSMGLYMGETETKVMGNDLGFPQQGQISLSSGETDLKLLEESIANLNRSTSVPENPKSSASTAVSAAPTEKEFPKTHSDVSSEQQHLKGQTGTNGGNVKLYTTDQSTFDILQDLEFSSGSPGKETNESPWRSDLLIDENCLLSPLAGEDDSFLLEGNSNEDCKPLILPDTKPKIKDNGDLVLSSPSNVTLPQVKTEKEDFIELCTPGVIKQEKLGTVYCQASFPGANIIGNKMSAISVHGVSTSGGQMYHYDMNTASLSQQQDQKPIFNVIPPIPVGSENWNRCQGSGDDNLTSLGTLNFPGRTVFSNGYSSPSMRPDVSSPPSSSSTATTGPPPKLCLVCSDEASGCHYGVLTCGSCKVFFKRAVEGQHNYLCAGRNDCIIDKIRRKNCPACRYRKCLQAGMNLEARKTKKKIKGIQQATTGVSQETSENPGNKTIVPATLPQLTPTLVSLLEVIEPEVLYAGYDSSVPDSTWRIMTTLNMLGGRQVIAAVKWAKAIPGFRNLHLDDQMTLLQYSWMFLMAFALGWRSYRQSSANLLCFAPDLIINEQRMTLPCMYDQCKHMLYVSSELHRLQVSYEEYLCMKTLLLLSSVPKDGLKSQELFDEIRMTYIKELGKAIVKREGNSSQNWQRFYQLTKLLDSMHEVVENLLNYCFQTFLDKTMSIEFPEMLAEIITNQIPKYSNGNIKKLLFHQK
Chain of Ubiquitin carboxyl-terminal hydrolase 1 (Homo sapiens) (O94782 whole entry, looked up): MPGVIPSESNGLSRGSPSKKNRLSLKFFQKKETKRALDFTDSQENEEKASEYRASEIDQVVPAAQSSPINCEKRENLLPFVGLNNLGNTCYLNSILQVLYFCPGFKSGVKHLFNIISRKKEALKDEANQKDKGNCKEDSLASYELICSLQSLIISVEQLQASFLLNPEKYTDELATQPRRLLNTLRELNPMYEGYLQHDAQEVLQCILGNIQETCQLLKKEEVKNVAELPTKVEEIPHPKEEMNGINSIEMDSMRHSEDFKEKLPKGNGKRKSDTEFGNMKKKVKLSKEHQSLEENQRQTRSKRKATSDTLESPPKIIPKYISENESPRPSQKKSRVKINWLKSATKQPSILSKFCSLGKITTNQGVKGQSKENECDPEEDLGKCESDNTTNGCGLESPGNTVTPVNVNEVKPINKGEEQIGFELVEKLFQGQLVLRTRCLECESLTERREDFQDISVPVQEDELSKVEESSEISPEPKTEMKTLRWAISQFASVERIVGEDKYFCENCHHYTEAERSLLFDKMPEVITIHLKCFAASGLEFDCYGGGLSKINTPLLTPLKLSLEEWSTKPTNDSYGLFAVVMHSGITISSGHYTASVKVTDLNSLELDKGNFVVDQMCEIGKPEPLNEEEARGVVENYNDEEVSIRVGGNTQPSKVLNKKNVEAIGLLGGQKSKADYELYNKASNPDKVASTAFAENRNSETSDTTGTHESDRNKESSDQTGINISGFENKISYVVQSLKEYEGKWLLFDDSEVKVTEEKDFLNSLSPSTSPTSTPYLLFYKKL
Chain of Cytochrome P450 2D6 (Homo sapiens) (P10635 whole entry, looked up): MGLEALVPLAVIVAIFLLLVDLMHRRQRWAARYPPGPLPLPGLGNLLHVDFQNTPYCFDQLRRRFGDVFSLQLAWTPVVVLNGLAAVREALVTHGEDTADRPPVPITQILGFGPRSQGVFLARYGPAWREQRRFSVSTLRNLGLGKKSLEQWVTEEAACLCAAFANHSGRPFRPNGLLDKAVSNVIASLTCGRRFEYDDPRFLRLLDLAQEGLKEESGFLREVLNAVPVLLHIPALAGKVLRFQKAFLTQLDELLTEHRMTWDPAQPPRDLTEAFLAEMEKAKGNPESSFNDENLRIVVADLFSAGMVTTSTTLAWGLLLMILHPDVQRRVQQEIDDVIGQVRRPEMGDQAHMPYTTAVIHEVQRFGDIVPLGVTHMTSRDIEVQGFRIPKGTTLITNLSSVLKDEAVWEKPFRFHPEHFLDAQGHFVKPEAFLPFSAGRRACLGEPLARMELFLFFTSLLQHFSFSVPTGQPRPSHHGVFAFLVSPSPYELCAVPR

Take `O=c1c(-c2ccccc2)nc2cnc(Nc3ccccc3)nc2n1C[C@H]1CCCO1`: the figures for the Potency in [1], in assay [5] and in assay [6] were > 11.4 µM, > 9.22 µM and > 46 µM, respectively. For the same compound, the activity change, negative = inhibition in assay [2] was 1.69%; in assay [3] it was -14.2%. In addition, the activity, negative = inhibition in assay [4] was -4.27%. The Potency entry in [7], in assay [8], in [9], in [10], in [11] and in [12] was “inactive” each time. Besides, in assay [13], the Potency result is “inactive”. Moreover, the outcome in [14] was inactive.

Regarding `COc1ncc2nc(-c3ccccc3)c(=O)n(CCC#N)c2n1`, the Potency in assay [1] was > 11.4 µM; in assay [5], > 9.22 µM; in [6], > 46 µM. Also, the activity change, negative = inhibition in [2] is -23.7%; in [3], -5.79%. Also, the activity, negative = inhibition in assay [4] is -14.9%. Besides, the Potency entry in [7], in assay [8], in assay [10], in [11], in assay [12] and in assay [13] was “inactive” each time. In [14], the outcome was inactive.

Consider `CN(C)Cc1ccccc1-c1nc(NC2CC2)c2ccccc2n1`, for which the Potency in assay [1] was > 11.4 µM; in assay [5] it was > 46 µM; in assay [6] it was > 46 µM; in [15], 3.98 µM (active). Besides, the activity change, negative = inhibition in assay [2] was 1.1%; in assay [3], -22.4%. Besides, the activity, negative = inhibition in assay [4] is 7.64%. Moreover, the Potency entry in assay [7], in [9], in assay [10], in assay [11], in assay [12] and in [13] was “inactive” in each case. The result in assay [14] was inactive.

Regarding `CN(C)c1ncc2nc(-c3cccs3)c(=O)n(C)c2n1`, the Potency in [1] was > 11.4 µM; in [5] it was > 9.22 µM; in assay [6], > 46 µM. Moreover, the activity change, negative = inhibition in assay [2] was 1.79%; in assay [3], -2.27%. In assay [4], the activity, negative = inhibition was 23.5%. Besides, the Potency result in assay [8], in assay [9], in assay [10], in assay [11], in [12] and in [13] was “inactive” each time. Also, in assay [14], the result was inactive.

Take `O=c1c(-c2cccs2)nc2cnc(Oc3ccccc3)nc2n1Cc1cccs1`: the Potency in assay [1] is > 11.4 µM; in [5], > 9.22 µM. In addition, the values for the activity change, negative = inhibition in [2] and in [3] were -14% and 1.21%, respectively. The activity, negative = inhibition in assay [4] was 1.3%. For the same compound, the Potency result in assay [7], in assay [8], in assay [9], in [10], in [11] and in assay [12] was “inactive” throughout. Also, the activation in assay [16] was 9.14%. Also, in [14], the result was inactive.

As for `CN(C)c1ncc2nc(-c3cc(F)cc(F)c3)c(=O)n(C)c2n1`, the Potency in assay [1] is > 11.4 µM; in assay [5], > 9.22 µM; in assay [6], > 46 µM. The results for the activity change, negative = inhibition in assay [2] and in [3] were 13.4% and 2.93%, respectively. The Potency result in [7], in [8], in [10], in [11], in assay [12] and in assay [13] was “inactive” in each case. Also, the outcome in assay [14] was inactive.

For the origin of these results see PubChem BioAssay (NCATS).
